Laboratory results: PubChem BioAssay AID493034 (The Scripps Research Institute Molecular Screening Center, 2011)
About 2,200 (92%) of roughly 2,400 compounds were called active. The set was probably picked from earlier hits. Some of the results follow. A number with no mark means an inactive call.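 The calls were made as follows: active = mean inhibition over triplicate runs exceeds the cutoff derived for the earlier primary screen (cut at about 25% in these data); inactive = the rest.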

Target: Platelet-activating factor acetylhydrolase IB subunit alpha2 (Homo sapiens) (UniProt P68402)
Sequence (P68402 whole entry, looked up): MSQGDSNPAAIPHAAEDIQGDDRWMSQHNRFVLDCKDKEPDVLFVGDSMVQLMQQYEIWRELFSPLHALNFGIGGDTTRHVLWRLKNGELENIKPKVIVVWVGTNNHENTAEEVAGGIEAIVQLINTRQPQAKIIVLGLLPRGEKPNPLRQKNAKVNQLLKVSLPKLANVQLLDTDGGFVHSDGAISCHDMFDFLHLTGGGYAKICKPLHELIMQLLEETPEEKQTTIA
Experiment: PAFAH1B2 inhibitors, confirmation, biochemical, fluorescence polarization, FP-rhodamine probe, triplicate (AID 493034);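 also: 0% = enzyme with DMSO and 100% = wells lacking PAFAH1B2 protein; inhibitors lower polarization by leaving the probe unbound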
Details: recombinant PAFAH1B2, FP-rhodamine probe fluorescence polarization; at 3.39 µM; stronger effect = higher value

Structure (SMILES)	inhibition
COc1cc(C(=O)O[C@H]2CC(C)=CC[C@@]3(C)CC[C@@](O)(C(C)C)[C@H]23)ccc1O	23.9%
CN(Cc1ccccc1)C(=O)COC(=O)C12CC3CC(CC(Br)(C3)C1)C2	28.4% (active)
N#CC1(C#N)CC(C=O)=C(N)C1(C#N)CC(=O)C12CC3CC(CC(C3)C1)C2 (stereo unspecified)	17.2%
COc1ccc(N2CCN(C(=O)CCNC(=O)c3ccc(C(C)(C)C)cc3)CC2)cc1	62.3% (active)
Cc1ccc2c(c1)C=CC(C)N2C(=O)c1ccccc1 (stereo unspecified)	21.4%
O=C(NNC(=O)C12CC3CC(CC(Cl)(C3)C1)C2)c1csc(N2CCOCC2)n1	23%
CCc1ccc(C2CC(c3ccc(Cl)cc3)n3nc(N)nc3N2)cc1 (stereo unspecified)	30.1% (active)
CC(C(=O)Nc1ccccc1-c1ccccc1)N1CCN(S(=O)(=O)c2ccccc2)CC1 (stereo unspecified)	22%
CCCCCCCCCCS(=O)(=O)N/N=C/c1ccc([N+](=O)[O-])cc1	20.3%
CC(C)(C)[C@H]1COC(=O)[C@@H](Cc2ccc(F)cc2)C/C=C\C[C@@H](CC(=O)N[C@H](CO)Cc2ccccc2)C(=O)N1	62.1% (active)
NC(=O)c1c(NC(=O)CN2CCN(S(=O)(=O)c3ccccc3)CC2)sc2c1CCC2	1.51%
O=C(CSc1nc(C2CC2)nc2ccccc12)Nc1ccc2c(c1)OCCO2	1.2%
CC1=C(C(=O)OCC(Br)(Br)Br)C(c2cccc([N+](=O)[O-])c2)NC(=O)N1CCCC(=O)O (stereo unspecified)	90.6% (active)
CC(C)(C)C1CCC2(CC1)C(C#N)=C(SCC(=O)Nc1ccccc1)NC(=O)C2C#N (stereo unspecified)	55% (active)
COc1ccc(S(=O)(=O)Nc2ccc3c(c2)CC(=O)N([C@@H](C)CO)C[C@@H](C)[C@@H](CN(C)Cc2ccccc2)O3)cc1	26.1% (active)
N#Cc1c(-c2ccccc2)nc(SCc2ccc(Cl)cc2)[nH]c1=O	40% (active)
CN(C(=O)CSc1nc(-c2ccc(C(C)(C)C)cc2)c(C#N)c(=O)[nH]1)C1CCCCC1	20.1%
CSCCC(NS(=O)(=O)c1ccc(Cl)cc1)C(=O)OCc1cccc(Cl)c1 (stereo unspecified)	23.1%
Cc1ccc(C)c(NC(=S)NCCSc2ccc(Cl)cc2)c1	23.1%
Cc1ccc(-c2csc(NCCn3c(C)nc4cc(C(F)(F)F)ccc43)n2)cc1	23.5%
CC(Sc1ccc(Cl)cc1)C(=O)Nc1ccc(S(=O)(=O)N2CCOCC2)cc1 (stereo unspecified)	20%
Cc1ccc(C)c(NC(=O)CN(C)C(=O)c2ccc3[nH]c4c(c3c2)CC(C)CC4)c1 (stereo unspecified)	29.8% (active)
O=C(COc1ccc(Cl)cc1)NNC(=O)C(=O)N1CCCCC1	19.2%
COc1ccccc1NC(=S)NCCc1ccc(Cl)cc1	25.7% (active)
CN(C(=O)Cc1c(C(=O)O)n(C)c2ccccc12)c1ccc(Cl)cc1	41.1% (active)
N#Cc1ccc(S(=O)(=O)N2CCc3[nH]c4ccc(F)cc4c3C2)cc1	31.2% (active)
